Compounds with a hit are over-represented: about 21% of the library has one in this group of screens.
D3 ag: D3 dopamine receptor (human) agonism; P35462; D3R DiscoveRx beta-arrestin cells, luminescence, 90 min; max activation, %; actives 0.58% (n = 410,000); AID 652048; in the data active means max activation above about 30%; further: 0% is about no effect
Target sequence (P35462 whole entry, looked up): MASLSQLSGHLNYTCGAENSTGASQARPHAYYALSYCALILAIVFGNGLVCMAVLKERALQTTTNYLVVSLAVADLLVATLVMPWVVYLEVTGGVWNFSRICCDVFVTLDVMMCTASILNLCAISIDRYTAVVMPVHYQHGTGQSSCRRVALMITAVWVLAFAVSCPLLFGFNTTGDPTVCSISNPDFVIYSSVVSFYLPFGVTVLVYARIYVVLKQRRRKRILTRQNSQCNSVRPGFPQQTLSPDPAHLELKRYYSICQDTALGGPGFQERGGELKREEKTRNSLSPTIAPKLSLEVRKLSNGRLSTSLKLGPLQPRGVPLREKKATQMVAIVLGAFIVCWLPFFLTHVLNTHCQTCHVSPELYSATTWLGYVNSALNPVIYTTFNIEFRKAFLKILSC
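Agonist-mode cell screen: cells plated at 1500/well and incubated overnight at 37 °C, then exposed to library compounds for 90 min at 37 °C. Detection reagent was added for 30–60 min at room temperature, and luminescence was read.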
IL-1B inflam inh: blocks inflammasome-driven IL-1 beta release | THP-1 LPS/ATP IL-1B secretion, AlphaLISA, 16 h; active compounds read low | activity change, % at 57.5 µM | actives 4.7% (n = 360,000) | AID 743279; in the data active means activity change below about -50%; inconclusive means mostly about -30% to -49%; further: on the % scale 0 is the no-effect control and ±100 the full control effect
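Secreted IL-1B measured by AlphaLISA bead assay after 16 h compound exposure of THP-1 cells; compounds (final up to 57.5 uM) added 1 h before LPS (250 ng/mL) and ATP (1.25 mM) stimulation; lower signal means less secretion.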
DRD3 antagonist: antagonists of human D3 dopamine receptor. P35462. max response, negative = inhibition, %. actives 2.5% (n = 360,000). D3R cells, DiscoveRx beta-arrestin luminescence, antagonist mode; active compounds read low; in the data active means max response below about -50%; inconclusive means no clear call, values can overlap the other calls; further: on the % scale 0 is the no-effect control and ±100 the full control effect
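Cells expressing the human receptor were seeded at 1500 cells/well, incubated overnight at 37 degrees C in 5% CO2, then exposed to library compounds with dopamine controls for 90 minutes at 37 degrees C before luminescent detection.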
DT40 TDP1 no CPT: qHTS for Inhibitors of human tyrosyl-DNA phosphodiesterase 1 (TDP1): qHTS in cells in absence of CPT. DT40 Tdp1-/- hTDP1 cells, no CPT, ATP luminescence, 48 h. Potency, µM (titrated, usually from 46.2 µM), inactives show at the top dose activity change, negative = growth inhibition, most hits filed as inhibitors. actives 15% (n = 420,000); further: potency means the concentration at half of the fitted maximal effect; on the % scale 0 is the no-effect control and ±100 the full control effect; nearly all actives have a fitted effect of over 55% in size
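Stably hTDP1-transfected Tdp1-null chicken DT40 cells were treated with library compounds minus camptothecin and grown for at least 48 hr at 37 °C, after which cellular ATP was quantified by luminescence.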
ClpP mod: qHTS Assay for Activators of ClpP; actives 1.9% (n = 340,000); purified B. subtilis ClpP, FRET peptide cleavage, 20 min; AID 651965, 2013; Potency, µM (series often up to 57.5 µM), for inactives: top-dose activity change, negative = active; active means well fitted falling curve with a large enough effect; inconclusive means small, poorly fitted or top-dose-only effect; inactive means no such curve, though single readings can be large or run the other way; further: potency means the concentration at half of the fitted maximal effect; the source files actives as falling curves though it sought activators and does not explain the sign; nearly all actives have a fitted effect of over 65% in size
Target sequence (P80244 whole entry, looked up): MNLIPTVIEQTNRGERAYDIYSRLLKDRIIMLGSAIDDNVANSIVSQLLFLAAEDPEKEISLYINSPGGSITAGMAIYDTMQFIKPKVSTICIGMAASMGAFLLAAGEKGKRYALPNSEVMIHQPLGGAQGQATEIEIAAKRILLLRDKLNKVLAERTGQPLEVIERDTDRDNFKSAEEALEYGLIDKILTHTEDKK
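Purified B. subtilis ClpP, 10 microg/mL final in Tris/HCl pH8 with KCl, BSA, glycerol and Tween-20, cleaved an Abz/nitrotyrosine-quenched decapeptide. Fluorescence (ex 320, em 430) was read at 0 and 20 min at room temperature. Delta was normalized to 5.8 microM ADEP and DMSO/no-enzyme controls.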
DT40 TDP1 CPT: DT40-hTDP1 cell growth loss with CPT | chicken DT40 Tdp1-/-;hTDP1 cells + 20 nM CPT, ATP luminescence, 48 h | Potency, µM (doses to about 46.2 µM), inactives show at the highest dose activity change, negative = growth inhibition, actives largely listed as inhibitors | actives 12% (n = 420,000); further: potency means the concentration at half of the fitted maximal effect; on the % scale 0 is the no-effect control and ±100 the full control effect; nearly all actives have a fitted effect of over 55% in size
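Chicken DT40 Tdp1-/- cells stably complemented with human TDP1 were seeded at 400 cells/well in medium containing 20 nM camptothecin, exposed to pin-transferred compounds, and grown at 37 °C for at least 48 hr. Viability was read as ATP luminescence.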
The depositor's hits bear a star; i = inactive; ? = inconclusive; nt = no result given. Unless noted, the call rests on the fitted dose curve; in most records, active means well fitted inhibition curve with a large enough effect; inconclusive means small, poorly fitted or top-dose-only effect; inactive means flat fitted curve, though single readings scatter.

SMILES	D3 ag	IL-1B inflam inh	DRD3 antagonist	DT40 TDP1 no CPT	ClpP mod	DT40 TDP1 CPT
Cc1ccc(C(=O)NC(C(=O)OCc2cn3cc(Cl)ccc3n2)C(C)C)cc1 (configuration not stated)	2	27	13	-28%	-3%	?
COc1ccc(/C=N/NC(=O)c2ccc(NC(C)=O)cc2)cc1COc1ccc(F)cc1F	1	0	-8	-14%	4%	?
O=C(Cn1cnc2sc3c(c2c1=O)CCCC3)NCC(=O)Nc1c(F)cc(F)cc1Br	-3	9	10	-5%	1%	?
Cc1ccc(Cl)cc1N1CCN(C(=O)CCNS(=O)(=O)c2ccc3c(c2)CCN3C(=O)C2CC2)CC1	6	nt	nt	23µM*	-3%	8.2µM*
COc1ccc(-c2cc(C(=O)Nc3c(C)nn(Cc4ccc(F)cc4)c3C)no2)cc1OC	5	nt	nt	?	-22%	?
O=c1c2c(nc3nc(Cc4ccccc4)[nH]n13)CCC2	-1	-9	-29	?	-10%	?
Cc1nn2c(=O)cc(COC(=O)Cc3ccccc3)nc2s1	13	nt	nt	-6%	0%	1%
CN(C)c1ccc(C(=N)Cc2ccc3ccccc3n2)cc1	-5	29	5	?	0%	21µM*
CNC(=O)C1CCN(Cc2cc3ccccc3n2Cc2cccc(C)c2)CC1	-17	nt	nt	16µM*	-3%	18µM*
CCCNC(=O)C1(C)CCCN(CCOc2ccccc2)C1 (configuration not stated)	0	-15	1	?	0%	?
Cc1ccc(NC(=O)CSc2nc3ccccc3nc2Cc2ccccc2F)cc1F	-2	nt	nt	1%	-8%	17%
Cc1cc(C)cc(NC(=O)c2cnn(-c3ccc(C)c(C)c3)c2C2CCNCC2)c1	-3	nt	nt	?	-2%	?
CCOC(=O)C1=C(C)NC(C)=C(C(=O)OCC)C1c1cc2ccc(C)cc2[nH]c1=O	1	51	7	?	?	23µM*
CC1(C(=O)Nc2ccc3c(c2)OCO3)Cc2c(-c3ccccc3)ccnc2O1 (configuration not stated)	-11	28	-17	?	-3%	?
COc1cc(/C=c2\s/c(=C(/C#N)C(=O)N3CCCC3)n(-c3ccccc3)c2=O)ccc1O	2	5	0	9.2µM*	1%	?
CCOc1ccc(OCC)c(NC(=O)CCc2nc3cccnc3n2-c2ccccc2)c1	-14	nt	nt	?	1%	21µM*
COC(=O)c1ccc(Cl)c(NS(=O)(=O)c2ccc3c(c2)OCCO3)c1	-7	3	?	4.1µM*	-15%	5.2µM*
Cc1ccc(C2(c3ccccc3)NC(=O)N(CC(=O)N(C)C3CCS(=O)(=O)C3)C2=O)cc1C (configuration not stated)	-1	-9	-4	-28%	1%	1%
Cc1cccc(C2CC(c3ccc(Cl)cc3)Nc3nc(N)nn32)c1 (configuration not stated)	0	-25	-12	?	-2%	?
O=C1C(=Cc2cccc(O)c2O)SC(=S)N1CCCN1CCOCC1	5	-2	14	15µM*	-1%	13µM*
CS(=O)(=O)c1cccc(C(=O)Nc2cccc(-c3nc4ccccc4[nH]3)c2)c1	4	0	0	?	0%	?
C/C=C/c1ccc(OCc2cc(=O)n3cc(C)ccc3n2)c(OC)c1	6	25	-5	18µM*	-1%	?
O=C(Nc1ccccc1-c1nnc(SCc2ccccc2)o1)c1ccccc1	3	23	8	?	28µM*	?
CCCCn1nnnc1NCc1cccnc1	-1	-3	-3	13µM*	-3%	8.2µM*
Cc1ccc(/C(N)=N/OC(=O)c2cccc(Cn3cc(C(F)(F)F)ccc3=O)c2)cc1	-4	-68*	-25	18µM*	0%	?
SMILES	D3 ag	IL-1B inflam inh	DRD3 antagonist	DT40 TDP1 no CPT	ClpP mod	DT40 TDP1 CPT
Cc1ccccc1-c1cc2nc(-c3ccc([N+](=O)[O-])cc3)cc(=O)n2[nH]1	0	17	2	-15%	nt	-22%
CN(C)c1ccc(NC(=O)CSC2=Nc3ccccc3C3=NC(CCC(=O)NCc4cccs4)C(=O)N23)cc1 (configuration not stated)	-1	nt	nt	?	0%	?
CC(=O)C1=CCC(c2ccccc2)N(S(=O)(=O)c2cccc(C)c2)C1 (configuration not stated)	-5	-17	-19	13µM*	-1%	16µM*
COc1ccccc1C(=O)N(Cc1nc(-c2cccc(C)c2)no1)C(C)C	4	nt	nt	?	-1%	21µM*
Cn1c(=O)c(-c2cccs2)nc2cnc(Oc3ccccc3)nc21	nt	nt	nt	-1%	nt	-1%
CCSc1ccccc1C(=O)Nc1nc2ccccc2c(=O)[nH]1	0	6	-9	21µM*	nt	?
Cc1nc(SCCOc2ccccc2F)[nH]c(=O)c1Cc1ccccc1	19	47	3	?	2%	-3%
COc1ccc2c(C)nc(N/C(N)=N/S(=O)(=O)c3ccc(C)cc3)nc2c1	9	?	5	?	nt	?
O=C(O)c1ccc(NC(=S)Nc2ccccc2)cc1	10	-2	-2	2%	-4%	?
CCCc1nc2c(C)cc(Br)cn2c1Cc1ccccc1	-5	74	13	?	-5%	?
Cc1nc2ccccc2c(=O)n1-c1ccc(NC(=O)c2ccc([N+](=O)[O-])cc2)cc1	2	nt	nt	?	0%	?
COc1ccc(C2CC(=O)N(CC(=O)Nc3ccc(C)c(Cl)c3)c3ccccc3S2)cc1OC (configuration not stated)	0	nt	nt	nt	-3%	nt
Cc1ccc(NC(=O)c2cc(-c3ccccc3)n[nH]2)cc1	-11	-75*	-7	15%	-3%	-12%
Cc1cccc(NC(=O)c2ccc(-n3cnc4cccnc43)cc2)c1C	-9	nt	nt	nt	-1%	nt
COc1ccc(Cn2cc(S(=O)(=O)c3ccc(Cl)cc3)c(=O)c3cc4c(cc32)OCO4)cc1	5	nt	nt	-15%	-11%	3%

Compound activity from PubChem BioAssay.
